Measured values taken from article PMC5540273 (PLoS ONE, 2017).

How the values were obtained:
Conditions in all cases: concentration: 1 μM, replicates: in singlicate; n = 1
[1] = system: RPS6KA4(Kin.Dom.1-N-terminal)
[2] = system: RPS6KA4(Kin.Dom.2-C-terminal)
[3] = system: RPS6KA5(Kin.Dom.1-N-terminal)
[4] = system: RPS6KA5(Kin.Dom.2-C-terminal)
[5] = system: T1, RSK1(Kin.Dom.1-N-terminal)
T1 construct: gene RPS6KA1

[6] = system: T2, RSK1(Kin.Dom.2-C-terminal)
T2 construct: gene RPS6KA1

[7] = system: T3, RSK2(Kin.Dom.1-N-terminal)
T3 construct: gene RPS6KA3

[8] = system: T4, RSK2(Kin.Dom.2-C-terminal)
T4 construct: gene RPS6KA3

[9] = system: T5, RSK3(Kin.Dom.1-N-terminal)
T5 construct: gene RPS6KA2

[10] = system: T6, RSK3(Kin.Dom.2-C-terminal)
T6 construct: gene RPS6KA2

[11] = system: T7, RSK4(Kin.Dom.1-N-terminal)
T7 construct: gene RPS6KA6

[12] = system: T8, RSK4(Kin.Dom.2-C-terminal)
T8 construct: gene RPS6KA6

S6K1 = system: S6K1
SBK1 = system: SBK1
SGK2 = system: SGK2
SGK3 = system: SGK3
SGK = system: SGK
SIK2 = system: SIK2
SIK = system: SIK
SLK = system: SLK
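Also: KINOMEscan kinase panel screen.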

SMILES | %Inh [1] | %Inh [2] | %Inh [3] | %Inh [4] | %Inh [5] | %Inh [6] | %Inh [7] | %Inh [8] | %Inh [9] | %Inh [10] | %Inh [11] | %Inh [12] | %Inh (S6K1) | %Inh (SBK1) | %Inh (SGK2) | %Inh (SGK3) | %Inh (SGK) | %Inh (SIK2) | %Inh (SIK) | %Inh (SLK)
O=C(Nc1cccc(-c2nn3ccccc3c2-c2ccnc(Nc3cccc(F)c3)n2)c1)c1c(F)ccc(F)c1Cl [GSK357952] | 15% | 0% | 28% | 20% | 63% | 14% | 18% | 8% | 24% | 0% | 4% | 0% | 2% | 12% | 0% | 2% | 10% | 16% | 34% | 91.2%
Cl.c1ccc(-c2ccc3c(Nc4ccc5[nH]ccc5c4)ccnc3c2)nc1 [GW440138] | 0% | 0% | 0% | 3% | 0% | 0% | 0% | 0% | 0% | 15% | 0% | 34% | 0% | 0% | 0% | 6% | 0% | 0% | 0% | 84%
CCCCc1nn2ncccc2c1-c1ccnc(Nc2ccc(N3CCN(C)CC3)cc2)n1 [GW684941] | 8% | 0% | 0% | 43% | 0% | 31% | 71% | 20% | 5% | 0% | 0% | 82% | 0% | 30% | 0% | 0% | 24% | 84% | 83% | 69%
Nc1ncc(-c2cccnc2)c2scc(-c3ccc4c(c3)CCN4C(=O)Cc3ccccc3)c12 [GSK683281] | 24% | 0% | 21% | 0% | 21% | 1% | 0% | 24% | 14% | 0% | 0% | 26% | 0% | 25% | 0% | 10% | 0% | 4% | 19% | 33%
Cl.Cl.NCC(NCc1ccc(-c2ccnc3[nH]ccc23)s1)c1ccccc1 (stereo not shown) [GSK1321565] | 16% | 57% | 32% | 53% | 25% | 0% | 36% | 0% | 39% | 14% | 55% | 26% | 53% | 57% | 0% | 43% | 55% | 0% | 5% | 74%
COc1ccc(CNC(=O)NC2CCN(c3ccnc(Nc4ccc(F)cc4)n3)CC2)cc1 [GSK1379788] | 0% | 0% | 7% | 9% | 18% | 0% | 0% | 5% | 0% | 0% | 0% | 12% | 0% | 0% | 0% | 0% | 0% | 0% | 0% | 7%
CN(c1ccc(NC(=O)Nc2cc(C(F)(F)F)ccc2F)cc1)c1ccnc(Nc2ccc(S(N)(=O)=O)cc2)n1 [GW809893] | 26% | 1% | 14% | 4% | 100% | 0% | 8% | 28% | 35% | 0% | 5% | 0% | 40% | 0% | 0% | 22% | 1% | 1% | 22% | 96.3%
O=C(O)C(F)(F)F.O=C(O)C(F)(F)F.O=c1[nH]ccc2nc(N[C@@H]3CCCNC3)nc(Nc3ccc(S(=O)(=O)N4CCOCC4)cc3)c12 [GSK2177277] | 98.7% | 98.5% | 77% | 74% | 96% | 75% | 99.7% | 11% | 99.3% | 90.2% | 99.4% | 52% | 98.8% | 92.7% | 96.1% | 99.2% | 88% | 84% | 78% | 98.4%
Cl.Cl.NCC(C(=O)Nc1cc(Br)c(-c2ccnc3[nH]ccc23)s1)c1ccccc1 (stereo not shown) [GSK1269851] | 18% | 1% | 10% | 5% | 6% | 0% | 24% | 2% | 100% | 3% | 0% | 2% | 35% | 3% | 0% | 24% | 28% | 0% | 0% | 14%
Cl.Cl.NCC(NC(=O)c1cc(-c2ccccc2)c(-c2ccnc3[nH]ccc23)s1)c1ccccc1 (stereo not shown) [GSK1321561] | 24% | 0% | 4% | 0% | 0% | 62% | 14% | 61% | 0% | 0% | 0% | 0% | 6% | 11% | 27% | 15% | 0% | 0% | 11% | 31%
Oc1cc(Nc2ccnc3cc(I)ccc23)ccc1F [GW552771] | 0% | 0% | 5% | 0% | 0% | 29% | 13% | 26% | 0% | 0% | 7% | 87% | 35% | 8% | 2% | 1% | 19% | 57% | 29% | 16%
Cc1ccc(F)c(C(=O)Nc2cccc(-c3nn4ccccc4c3-c3ccnc(Nc4cccc(F)c4)n3)c2)c1F [GSK361061] | 34% | 0% | 21% | 0% | 65% | 7% | 4% | 0% | 0% | 7% | 0% | 13% | 0% | 100% | 4% | 2% | 11% | 29% | 68% | 94.2%
O=C(Nc1cccc(-c2nn3ncccc3c2-c2ccnc(Nc3ccccc3)n2)c1)c1c(F)cccc1F [GSK198271] | 18% | 0% | 18% | 0% | 95.3% | 5% | 0% | 0% | 37% | 17% | 1% | 22% | 0% | 13% | 0% | 4% | 0% | 6% | 44% | 95%
COc1ccc(-c2coc3ccc(-c4nnc(SCc5ccc(OC)c(C(F)(F)F)c5)o4)cc23)cc1 | 9% | 15% | 0% | 0% | 1% | 17% | 14% | 19% | 16% | 19% | 25% | 16% | 0% | 0% | 6% | 28% | 0% | 21% | 10% | 9%
Cc1cccc(Nc2nc(N[C@H]3CCNC3)ncc2C(N)=O)c1.Cl [GSK2197149] | 0% | 0% | 2% | 0% | 22% | 31% | 31% | 0% | 23% | 4% | 30% | 23% | 5% | 42% | 12% | 0% | 0% | 30% | 35% | 30%
O=C(Nc1n[nH]c2nc(-c3ccc(O)cc3)ccc12)C1CC1 [SB-710363] | 8% | 99.5% | 0% | 53% | 14% | 64% | 52% | 0% | 12% | 0% | 70% | 0% | 40% | 0% | 36% | 15% | 43% | 0% | 0% | 61%
COc1cc(Nc2nccc(-c3c(-c4cccc(NC(=O)c5c(F)cccc5F)c4)nn4ccccc34)n2)cc(OC)c1OC [GSK323521] | 25% | 0% | 27% | 0% | 5% | 14% | 32% | 47% | 25% | 9% | 0% | 23% | 7% | 17% | 26% | 7% | 22% | 0% | 30% | 25%
C[C@@H]1CC[C@@H](C(=O)Nc2ccccc2)CN1c1cc(-c2ccc3c(N)n[nH]c3c2)nc(N)n1 [GSK2286062] | 4% | 0% | 6% | 2% | 14% | 3% | 7% | 19% | 2% | 24% | 0% | 17% | 0% | 26% | 0% | 0% | 0% | 0% | 0% | 1%
CC(C)c1nc(-c2cccc(NS(=O)(=O)c3c(F)cccc3F)c2F)c(-c2ccnc(Nc3ccc(N4CCOCC4)nc3)n2)s1 [GSK2008607] | 0% | 0% | 2% | 0% | 100% | 12% | 41% | 0% | 45% | 0% | 10% | 39% | 82% | 40% | 9% | 28% | 40% | 91.3% | 99.5% | 97%
Cc1occc1-c1ncc(OC[C@@H](N)Cc2c[nH]c3ccccc23)cc1-c1ccc2[nH]nc(C)c2c1.O=C(O)C(F)(F)F [GSK682037] | 8% | 0% | 49% | 0% | 7% | 0% | 79% | 0% | 22% | 0% | 61% | 0% | 56% | 19% | 0% | 20% | 0% | 65% | 54% | 95.2%
